Laboratory results as given in PubChem BioAssay (NCI).
The panel holds about 83,000 compounds, 20% with a hit somewhere; the sample as a whole holds those more often.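 In brief: 96-well plates, 48 h treatment, single concentration, percent growth endpoint.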 Values without a mark were called inactive. Active and inactive are the calls of the source. How the source made its calls: active means growth percent below 10; inactive means the rest.

Tests used:
Experiment in all cases: NCI-60 one-dose screen, 48 h (100 = growth as untreated, 0 = no growth, -100 = all killed)
Details in all cases: 10 µM unless noted
DU-145 prostate = system: DU-145 prostate
K-562 leukemia = system: K-562 leukemia
MALME-3M melanoma = system: MALME-3M melanoma
MDA-MB-231 breast = system: MDA-MB-231 breast
RXF 393 renal = system: RXF 393 renal
SF-268 CNS = system: SF-268 CNS
SF-295 CNS = system: SF-295 CNS
SF-539 CNS = system: SF-539 CNS
UACC-257 melanoma = system: UACC-257 melanoma
M14 melanoma = system: M14 melanoma

Row | Compound | growth (DU-145 prostate) | growth (K-562 leukemia) | growth (MALME-3M melanoma) | growth (MDA-MB-231 breast) | growth (RXF 393 renal) | growth (SF-268 CNS) | growth (SF-295 CNS) | growth (SF-539 CNS) | growth (UACC-257 melanoma) | growth (M14 melanoma)
1 | Cc1ccc(C(=O)Nc2cc(-n3ccnc3C)cc(C(F)(F)F)c2)cc1C#Cc1cnc2cccnn12 | 18.6% | -3.69% (active) | -35.6% (active) | -37.5% (active) | -54.6% (active) | 25.7% | -60.9% (active) | -81.8% (active) | 3.43% (active) | -20% (active)
2 | COc1c(B(O)O)cc(F)cc1-c1nc2c(F)cc3[nH]ncc3c2c2c1CCCC2 | 14.6% | 38.8% | 50.9% | 3.96% (active) | -45.4% (active) | 30.3% | 15.2% | -44% (active) | 40% | 38.2%
3 | CN1C(=O)/C(=C/c2ccco2)S/C1=N/c1nccs1 | 107% | 101% | 118% | 109% | 111% | 107% | 102% | 103% | 117% | 117%
4 | Cc1nc(Nc2ccccn2)sc1C1=NNC(c2ccccc2F)C1 (stereo not given) | 67.4% | 15.1% | 63.8% | 47.5% | 87.5% | 78.2% | 39.6% | 32.4% | 83.2% | 52.6%
5 | COc1ccc(-c2cc(-c3cc(OC)c(OC)c(OC)c3)[nH]c(=O)c2C#N)cc1 | 93% | 79.1% | 29.7% | 1.65% (active) | 14.6% | 54.3% | 59.1% | -18.3% (active) | 96.4% | 96.7%
6 | COc1cc(NC(=O)CSc2nnc(-c3ccc(-c4nc5ccc(Cl)cc5[nH]4)cc3)o2)cc(OC)c1OC | 96% | 29.5% | 18.1% | 60.2% | 25.8% | 52.9% | 65% | 24.1% | 67.2% | 33.5%
7 | Cc1cnc2ccc(Oc3ccccc3-c3ccccc3)nn12 | 115% | 101% | 100% | 109% | 107% | 106% | 97.5% | 104% | 116% | 99.6%
8 | COc1cc(/C=C/C(=O)c2cnn(-c3cc(=O)[nH]c4ccccc34)c2C)cc(OC)c1OC | 24.9% | 3.19% (active) | 38.2% | 5.84% (active) | -6.88% (active) | 32.2% | 14.5% | -48% (active) | 43.3% | 19.5%
9 | COC(=O)c1c(C(=O)OC)c2ccc3c4ccccc4ccc3n2c1C(=O)C(C)Br (stereo not given) | 71.7% | 4.34% (active) | 37.9% | 33.1% | 32.8% | 69.3% | 78% | 17.2% | 57% | 46.5%
10 | O=C(Nc1ccc(-c2ccc3c(c2)NC(=O)/C3=C\c2ccc[nH]2)cc1)Nc1ccc(Cl)c(Cl)c1 | 54.3% | 39% | 68.7% | 71.5% | -1.35% (active) | 48.9% | 23.3% | -48.9% (active) | 76% | 59.3%
11 | Nc1cc(-c2c[nH]c3ccc(Cl)cc23)nc2cc(-c3c[nH]c4ccccc34)nn12 | 8.69% (active) | 6.27% (active) | -68.2% (active) | -79.2% (active) | -21.5% (active) | 9.75% (active) | -79.4% (active) | -81.5% (active) | -73.2% (active) | -25.8% (active)
12 | COc1ccc2[nH]c(=O)c(CSc3ccccc3Nc3nccc(-c4ccc5c(c4)OCO5)n3)cc2c1 | 78.4% | 52.7% | 99.4% | 93.7% | 79.7% | 73.4% | 104% | 95% | 96.6% | 91.5%
13 | Cc1ccc(S(=O)(=O)Nc2ccc(-c3ccc4c(c3)NC(=O)/C4=C\c3ccc[nH]3)cc2)cc1 | 65.6% | 42.2% | 90% | 97.4% | 96.4% | 111% | 93.8% | 93.8% | 110% | 90.9%
14 | COc1ccc(C(=O)C[n+]2cccc3c4ccccc4ccc32)cc1 | 56.3% | 16.4% | 34.3% | 40.4% | 55.8% | 38% | 29.8% | 53.1% | 15.4% | 38.5%
15 | N#Cc1ccc(C(=O)NNC(=O)CSc2nc3sc4c(c3c(=O)n2-c2ccc(Cl)cc2)CCCC4)cc1 | 70.4% | 63.4% | 39.5% | 3.65% (active) | 47.5% | 92.7% | 62.7% | -43.9% (active) | 91.4% | 44.7%
16 | O=C(Cn1c(-c2ccccc2)nc2ccccc21)N=Nc1c(O)[nH]c2ccc(Br)cc12 | 3.6% (active) | 6% (active) | -20.5% (active) | -56.8% (active) | -80% (active) | -0.321% (active) | -80.4% (active) | -80.9% (active) | 9.11% (active) | 5.92% (active)
17 | CCCN(CCC)S(=O)(=O)c1ccc(C(=O)O)cc1.CCCN(CCC)S(=O)(=O)c1ccc(C(=O)O)cc1.[Cl][Pt+2][Cl].[NH2-].[NH2-] | 13.2% | 9.96% (active) | -98.1% (active) | -22.8% (active) | -59.6% (active) | 17.5% | 32.9% | 15.6% | -0.891% (active) | 33%
18 | CN(C)c1nc(NCCNS(=O)(=O)c2ccc(C3=Nc4c(N)nc(N)nc4NC(c4ccc(C(F)(F)F)cc4)C3)cc2)nc(N2CCOCC2)n1 (stereo not given) | 61.8% | 9.12% (active) | 60.3% | 38.5% | 16.6% | 38.6% | 45.5% | 34.3% | 52.9% | 28%
19 | CCCCNC(=S)Nc1ccc(OCc2nc3ccc(Cl)cc3[nH]2)cc1 | 26.3% | 11.1% | 41.2% | 10.5% | -1.67% (active) | 48.3% | 67.6% | 28.4% | 56.9% | 39.1%
20 | O=c1c(-c2nc(-c3ccccc3)c(-c3ccccc3)[nH]2)coc2ccc(F)cc12 | 46.1% | 32.5% | 52% | 64% | 92.3% | 64% | 71.5% | 70.9% | 77.6% | 53.3%
21 | N#Cc1cc(-c2ccc3ncnc(N4CCc5cc(F)c(Cl)cc54)c3c2)cnc1N | 8.95% (active) | 37.8% | 50.6% | 28.7% | 17.9% | 46.5% | 40.1% | 35.6% | 90.2% | 36.8%
22 | COc1ccccc1/C=C/c1cccc(NC(=S)NCCCCN(C)C)c1 | -69% (active) | 1.56% (active) | -90.6% (active) | -89.8% (active) | -94.2% (active) | 6.05% (active) | -100% (active) | -93% (active) | -82.6% (active) | -74% (active)
23 | COc1ccc(-c2cc(C(=O)Oc3ccc(C=O)cc3OC)nn2-c2ccc(S(C)(=O)=O)cc2)cc1 | 110% | 96.1% | 105% | 94.3% | 122% | 103% | 110% | 106% | 115% | 117%
24 | COc1ccc2c(c1)C(Sc1ccc(Br)cc1)c1c(nc(N)c(C#N)c1N)O2 (stereo not given) | 95.4% | 69.1% | 85.2% | 79.2% | 67.6% | 75.2% | 81.1% | 88.8% | 103% | 85.6%
25 | Cc1cc(C(NC(=O)CCCCCNc2cccc3c2C(=O)N(C2CCC(=O)CC2=O)C3=O)c2cccc(N(C)C)c2)c(O)c2ncccc12 (stereo not given) | 27.5% | 9.86% (active) | -11.8% (active) | -22.2% (active) | 32.1% | 20.5% | 2.01% (active) | 1.5% (active) | 1.91% (active) | -26.5% (active)
26 | Cc1cc(C)c2[nH]c(=O)c(C(c3nnnn3Cc3ccc4c(c3)OCO4)N3CCN(C)CC3)cc2c1 (stereo not given) | 103% | 107% | 110% | 112% | 114% | 101% | 104% | 104% | 110% | 111%
